High-throughput results: PubChem BioAssay, National Center for Advancing Translational Sciences (NCATS)
In the library only some 2.7% were active in any assay of this set; here they are far more common.
rTrxR1 inhibitor = inhibitors of rat thioredoxin reductase 1 | O89049 | recombinant rTrxR1, NADPH fluorescence consumption, selenite substrate | Potency, µM (top dose mostly 114 µM), for the others: at the highest dose activity change, negative = inhibition, actives largely listed as inhibitors | 390,000 compounds, 1% hits; further: on the % scale 0 is the no-effect control and ±100 the full control effect; nearly all actives have a fitted effect of over 65% in size
Target sequence (O89049 whole entry, looked up): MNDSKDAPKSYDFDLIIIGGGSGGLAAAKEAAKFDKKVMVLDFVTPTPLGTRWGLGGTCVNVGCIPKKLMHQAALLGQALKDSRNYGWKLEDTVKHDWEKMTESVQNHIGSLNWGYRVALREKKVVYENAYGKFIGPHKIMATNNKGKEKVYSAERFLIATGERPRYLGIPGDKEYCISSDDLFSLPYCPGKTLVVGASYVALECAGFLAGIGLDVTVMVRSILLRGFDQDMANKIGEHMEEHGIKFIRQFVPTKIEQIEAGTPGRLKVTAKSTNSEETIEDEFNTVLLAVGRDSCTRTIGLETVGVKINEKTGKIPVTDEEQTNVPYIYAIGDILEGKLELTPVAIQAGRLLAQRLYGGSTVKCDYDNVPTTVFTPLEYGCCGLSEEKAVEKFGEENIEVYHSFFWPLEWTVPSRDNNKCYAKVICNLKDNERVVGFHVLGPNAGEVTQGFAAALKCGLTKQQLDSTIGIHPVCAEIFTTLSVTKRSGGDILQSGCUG
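Rat TrxR1 (90 nM in the dispensed reagent) was pre-reduced with 400 uM NADPH for 5 min at room temperature, then incubated with compound for 15 min. After 400 uM selenite was added, NADPH fluorescence (Ex 340/Em 450 nm) was followed for 8 min.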
GLP1R ag = GLP-1 receptor (human) agonism | HEK293 GLP-1R CRE-luciferase, luminescence, 4-6 h; cells express a hypersensitive GLP-1R form | Potency, µM (doses to about 45.6 µM), for the others: top-dose activation, most hits filed as activators | 380,000 compounds, 0.007% hits | AID 624172; further: % of control where 0% means no effect
GLP-1R inv ag = inverse agonists of human GLP-1 receptor; Potency, µM (doses to about 38.3 µM), without a hit: at the top dose activity change, negative = inhibition, hits mostly inhibitors; HEK293 GLP-1R CRE-luciferase, luminescence, 24 h; GLP-1R form is constitutively active; 410,000 compounds, 1.6% hits; P43220; further: on the % scale 0 is the no-effect control and ±100 the full control effect; nearly all actives have a fitted effect of over 55% in size
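qHTS in 1536-well format: reporter HEK293 cells expressing constitutive GLP-1R activity in DMEM + 10% Nu serum, 24 hr with compounds at 37 deg C, luminescence read after 12 min with detection reagent.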
HEK293 tox = cytotoxicity in counter-screen for GLP-1R inverse agonists; HEK293 cAMP-luciferase reporter cells, luminescence, 24 h; Potency, µM (top dose mostly 38.3 µM), for the others: at the highest dose activity change, negative = inhibition, hits mostly inhibitors; 410,000 compounds, 0.13% hits; AID 624418;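 further: loss of luciferase light is scored as toxicity; on the % scale 0 is the no-effect control and ±100 the full control effect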
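Seeding density was 200 cells/uL; after overnight-length (12 h) culture, 23 nL compounds went on for 24 h at 37 °C. Readout used a luciferase detection reagent, luminescence taken after 12 min at room temperature.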
mIDH1 inhibitor = blocks human mutant IDH1 R132H enzyme. O75874. IDH1-R132H enzyme, NADPH consumption, diaphorase/resazurin fluorescence. Potency, µM (series often up to 76.6 µM), for inactives: at the top dose activity change, negative = inhibition, actives largely listed as inhibitors. 390,000 compounds, 0.093% hits; further: on the % scale 0 is the no-effect control and ±100 the full control effect; nearly all actives have a fitted effect of over 65% in size
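IDH1-R132H (0.5 ug/mL) preincubated 30 min with compound, then NADPH (0.016 mM) and alpha-KG (2 mM) added; 80 min at RT, pH 7.5. Remaining NADPH coupled via diaphorase/resazurin to fluorescence (540/590 nm); concentration-response curves normalized to no-enzyme control.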
TrxR1 substrate = is turned over as a substrate by rat TrxR1; Potency, µM (series often up to 114 µM), for the others: at the top dose activity change, negative = substrate turnover; purified TrxR1 substrate turnover, NADPH consumption readout; AID 588456; 390,000 compounds, 0.01% hits; O89049; further: on the % scale 0 is the no-effect control and ±100 the full control effect; nearly all actives have a fitted effect of over 50% in size
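Rat TrxR1, dispensed at 90 nM, was prereduced with 400 uM NADPH (final) for 5 min at ~22 deg C, then incubated with compound 15 min before 400 uM selenite. A first-read NADPH fluorescence drop versus no-compound background flagged substrates.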
* marks the source's active call; other numbers are inactive results; ! = not active in a repeat; [ ] = remark or other dose. The call rests on the fitted dose curve; in most records, active means well fitted curve in the direction sought with a large enough effect; inconclusive means small, poorly fitted or top-dose-only effect, or another doubt; inactive means no such curve, though single readings can be large; an effect the other way counts as inactive or inconclusive. Potency means the concentration at half of the fitted maximal effect.

How did Cc1oc(-c2ccccc2F)nc1CS(=O)CC(=O)NC1CCCC1 (configuration not stated) do in these assays?
rTrxR1 inhibitor: 28.2µM*; GLP1R ag: 0.7%; GLP-1R inv ag: 14.2%; HEK293 tox: -8.6%; mIDH1 inhibitor: -7.9%; TrxR1 substrate: 9.1%

Results for Cn1c(/C=C/c2ccc([N+](=O)[O-])o2)nc2ccccc2c1=O ?
rTrxR1 inhibitor: 10µM*; GLP1R ag: 0.7%; GLP-1R inv ag: inconclusive; HEK293 tox: inconclusive; mIDH1 inhibitor: 5.7%; TrxR1 substrate: -12.1%

Results for CC(=O)c1cccc(NC(=S)NC(=O)c2cccc(Cl)c2)c1 ?
rTrxR1 inhibitor: inconclusive; GLP1R ag: 18.9%; GLP-1R inv ag: inconclusive; HEK293 tox: inconclusive; mIDH1 inhibitor: 4.1%; TrxR1 substrate: 13.9%

Results for C/C=C\C(=O)Nc1cccc(C2=NOC3(C2)C[C@H](C(N)=O)N(C(=O)/C=C/CC)C3)c1 (some centres not stated) ?
rTrxR1 inhibitor: 1.0%; GLP1R ag: -1.6%; GLP-1R inv ag: 13.8%; HEK293 tox: 0.3%; mIDH1 inhibitor: 6.4%; TrxR1 substrate: 1.9%

What do the screens show for `O=C(O)c1cccc(Cn2c(Cl)c(/C=N/Nc3ccccc3)sc2=O)c1`?
rTrxR1 inhibitor: 8.91µM*; GLP1R ag: -1.5%; GLP-1R inv ag: inconclusive; HEK293 tox: -21.9%; mIDH1 inhibitor: -9.2%; TrxR1 substrate: -8.5%

How did CCOC(=O)N1CC=C2C(C#N)=C(N)C(C#N)(C#N)[C@H](c3ccc(OC(C)C)c(OCC)c3)[C@H]2C1 do in these assays?
rTrxR1 inhibitor: inconclusive; GLP1R ag: 14.1%; GLP-1R inv ag: 0.2%; HEK293 tox: -0.2%; mIDH1 inhibitor: inconclusive; TrxR1 substrate: 3.3%[57.1 µM]

Results for Cc1cc(C)nc(SCc2cc(=O)c(OC(=O)c3ccc(S(=O)(=O)N4CCCC4)cc3)co2)n1 ?
rTrxR1 inhibitor: 15.8µM*; GLP1R ag: -9.5%; GLP-1R inv ag: -8.8%; HEK293 tox: 1.9%; mIDH1 inhibitor: -3.8%; TrxR1 substrate: 4.4%

Results for COc1ccccc1/C=C/CN1CCCC(CO)(Cc2cccc(Cl)c2)C1 (configuration not stated) ?
rTrxR1 inhibitor: 35.8%[57.1 µM]; GLP1R ag: 13.3%; GLP-1R inv ag: 11.2µM*; HEK293 tox: inconclusive; mIDH1 inhibitor: 1.5%; TrxR1 substrate: 5.9%[57.1 µM]

Results for COc1ccccc1N1CCN(CC(=O)Nc2ccc(CN3CCCCC3)cc2)CC1 ?
rTrxR1 inhibitor: 13.0%; GLP1R ag: -2.0%; GLP-1R inv ag: inconclusive; HEK293 tox: inconclusive; mIDH1 inhibitor: 1.8%; TrxR1 substrate: 10.7%

What do the screens show for `C=CCNC(=S)Nc1sc2c(c1C(=O)OCC)CCN(C(=O)OCC)C2`?
rTrxR1 inhibitor: -3.1%; GLP1R ag: 5.8%; GLP-1R inv ag: 5.3%; HEK293 tox: -7.9%; mIDH1 inhibitor: 1.6%; TrxR1 substrate: 4.5%

Results for CC(C)(CO)NCc1cccc(OCc2ccc(Cl)cc2)c1 ?
rTrxR1 inhibitor: -6.2%; GLP1R ag: 2.6%; GLP-1R inv ag: inconclusive; HEK293 tox: 20.0%; mIDH1 inhibitor: 0.1%; TrxR1 substrate: 8.9%[57.1 µM]

What do the screens show for `CC(=NNC(N)=S)c1ccc2cc3c(cc2c1)OCO3`?
GLP1R ag: 18.5%; GLP-1R inv ag: 2.82µM*; HEK293 tox: inconclusive; mIDH1 inhibitor: -5.8%

How did CCSc1nc(-c2ccco2)ccc1C#N do in these assays?
rTrxR1 inhibitor: 7.94µM*; GLP1R ag: -4.8%; GLP-1R inv ag: 40.6%; HEK293 tox: -13.5%; mIDH1 inhibitor: 4.3%; TrxR1 substrate: 15.6%

How did O=C(NCc1ccco1)C(c1ccco1)N(Cc1cccs1)C(=O)Cn1nnc2ccccc21 (configuration not stated) do in these assays?
rTrxR1 inhibitor: -35.2%; GLP1R ag: -4.1%; GLP-1R inv ag: -27.4%; HEK293 tox: -0.8%; mIDH1 inhibitor: 1.2%; TrxR1 substrate: -9.9%

Results for CCOC(=O)c1c(C)[nH]c(CCC(=O)NCc2ccc(N(C)C)cc2)c1C ?
rTrxR1 inhibitor: 17.1%[57.1 µM]; GLP-1R inv ag: -1.0%; HEK293 tox: 11.2%; mIDH1 inhibitor: -15.0%; TrxR1 substrate: -3.6%[57.1 µM]

How did CN(C)CCCNc1nccc(N2CCN(C)CC2)n1 do in these assays?
rTrxR1 inhibitor: -6.0%; TrxR1 substrate: -1.5%

What do the screens show for `CCOC(=O)c1ccc(NC(=O)CC2Sc3ncnn3C2=O)cc1` (configuration not stated)?
rTrxR1 inhibitor: 1.78µM*; GLP1R ag: -11.8%; GLP-1R inv ag: 3.7%; HEK293 tox: -0.3%; mIDH1 inhibitor: 3.9%; TrxR1 substrate: 10.8%

What do the screens show for `CN(C)c1ccc(/C=C\C=C/c2ccnc3ccccc23)cc1`?
rTrxR1 inhibitor: -6.4%; TrxR1 substrate: 1.3%

Results for CC1CCc2c(sc3nnn(Cc4cccc(C(=O)OC(C)C)c4)c(=O)c23)C1 (configuration not stated) ?
rTrxR1 inhibitor: 18.7%; GLP-1R inv ag: -5.0%; HEK293 tox: -8.6%; TrxR1 substrate: 3.5%

What do the screens show for `Nc1nnc2cc(F)ccc2n1`?
GLP1R ag: -1.3%; GLP-1R inv ag: 8.6%; HEK293 tox: 3.9%; mIDH1 inhibitor: 2.3%

How did CC(C)CCCC(C)C1CC(=O)C2=C3CCC4CC(O)CCC4(C)C3CCC21C (configuration not stated) do in these assays?
GLP1R ag: 12.4%

How did C[N+](C)(C)CCOP(=O)(O)OP(=O)([O-])OCC1OC(n2ccc(N)nc2=O)[C@H](O)[C@@H]1O (some centres not stated) do in these assays?
GLP1R ag: -6.0%

What do the screens show for `CC(=O)n1cc(N(C(=O)CCl)c2ccccc2)c2ccccc21`?
rTrxR1 inhibitor: 0.631µM*; GLP1R ag: 0.9%; GLP-1R inv ag: 3.55µM*; HEK293 tox: inconclusive; mIDH1 inhibitor: 2.0%; TrxR1 substrate: 0.3%

How did CN(Cc1ccco1)S(=O)(=O)c1nnc(NC(=O)c2cccc(Cl)c2)s1 do in these assays?
rTrxR1 inhibitor: 25.1µM*!; GLP1R ag: -4.9%; GLP-1R inv ag: -7.7%; HEK293 tox: -22.4%; mIDH1 inhibitor: 46.6%; TrxR1 substrate: 3.7%

How did COc1ccc(NC(=O)CN2C(=O)CCc3cc(S(=O)(=O)N4CCOCC4)ccc32)c(OC)c1 do in these assays?
rTrxR1 inhibitor: 8.4%[57.1 µM]; GLP-1R inv ag: 4.3%; HEK293 tox: 1.1%; mIDH1 inhibitor: -6.8%; TrxR1 substrate: 1.0%[57.1 µM]
